According to PubChem BioAssay (NCATS):
Results filed as inconclusive are left out. Active and inactive are the calls of the source. Unless noted, calls follow the shape of the dose curve; as a rule, active = well fitted curve in the direction sought with a large enough effect; inconclusive = small, poorly fitted or top-dose-only effect, or another doubt; inactive = no such curve, though single readings can be large; an effect the other way counts as inactive or inconclusive.

Key:
[1] = target: Lysosomal acid glucosylceramidase (Homo sapiens) (UniProt P04062); experiment: Glucocerebrosidase-p2 (AID 348; in the data active = potency below about 10 µM; also: potency is read from the fitted curve at half-maximal effect); conditions: purified GBA, blue fluorogenic substrate, 40 min
Outline: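 Compounds titrated from 0.6 nM upwards against 0.2 nM enzyme in pH 5.9 citric acid/KH2PO4, taurocholate, tween-20; blue fluorogenic substrate 80 uM, 40 min room temperature, stopped and read Ex 365/Em 440 for AC50.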

[2] = AP1 Signaling Pathway (AID 357; active = well fitted curve in either direction with a large enough effect, not every such curve was filed as active;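 also: ME-180 reporter cells stimulated with EGF at its EC50 level; % is scaled to controls: 0 for no effect and ±100 for the full control effect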); conditions: ME-180 AP-1-bla reporter, EGF-induced, beta-lactamase ratio, 5 h; at 7.69 µM (top of the series) unless noted
Outline: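 In this screen, ME-180 cells in Opti-MEM with 0.5% dialyzed FBS received EC50 EGF and compound titrations for 5 h. AP-1 reporter beta-lactamase was detected via CCF4 ratio, giving AC50 for positive and negative modulators.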

[3] = target: Cytochrome P450 1A2 (Homo sapiens) (UniProt P05177); experiment: p450-cyp1a2 (AID 410; calls by dose curve; also: potency is read from the fitted curve at half-maximal effect;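 as to activity change, negative = inhibition: -100% = full effect of reference inhibitor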); conditions: recombinant CYP1A2, luciferin-ME demethylation, luminescence; series mostly up to 57 µM
Outline: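 Human CYP1A2 (20nM) demethylated Luciferin-ME at its Km (100uM) in 100mM KPO4. After 10 min compound preincubation, NADPH regeneration ran the reaction 60 min at room temperature. Luciferin was read by luminescence, normalized to 57 uM furafylline.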

[4] = NFAT Signaling Pathway (AID 444; active = well fitted curve in either direction with a large enough effect, not every such curve was filed as active;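 also: carbachol stimulus at about its EC50 of 1 µM final; % is scaled to controls: 0 for no effect and ±100 for the full control effect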); conditions: Jurkat NFAT-bla M1, carbachol, beta-lactamase ratio, 5 h; at 7.69 µM (top of the series) unless noted
Outline: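 Jurkat cells with NFAT-driven β-lactamase reporter and co-expressed M1 receptor, stimulated with carbachol (final 1 uM, ~EC50), compound titration, 5 h at 37 °C. CCF4 loaded 1 h at RT; 460/530 nm ratio gave %activity and AC50.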

[5] = Stat Signaling Pathway (AID 446; active = well fitted curve in either direction with a large enough effect, not every such curve was filed as active;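 also: ME-180 cervical cancer cells given 40 pM IL-6 alongside compound; SIE-controlled beta-lactamase reporter measured as 460/530 nm FRET emission ratio; % is scaled to controls: 0 for no effect and ±100 for the full control effect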); conditions: ME-180 (cervical carcinoma) SIE beta-lactamase reporter, IL-6 stimulated, 5 h; at 7.69 µM (top of the series) unless noted
Outline: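 IL-6/STAT signaling read in ME-180 cells via an SIE beta-lactamase reporter. Stimulus was 40 pM IL-6 (its AC50) for 5 hrs, so both activation and inhibition register.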

[6] = target: Glucocorticoid receptor (Homo sapiens) (UniProt P04150); experiment: GR-GFP Redistribution (AID 450;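 active = compounds whose dose series gives a full or clear partial fitted curve of increased nuclear translocation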; also: potency is read from the fitted curve at half-maximal effect); conditions: U2OS GR-GFP nuclear translocation, laser cytometry, 2 h
[7] = target: Glucocorticoid receptor (Homo sapiens) (UniProt P04150); experiment: GR-EFC Redistribution (AID 451; calls by dose curve; also: potency is read from the fitted curve at half-maximal effect); conditions: CHO-K1 GR-EFC translocation, beta-gal luminescence, 2 h
Outline: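 CHO-K1 cells expressing nuclear EA and GR-ED fragments of b-gal; compounds titrated up to 46 uM final, 2 h at 37 C. GR nuclear translocation read as complemented b-gal luminescence after 1 h RT detection.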

[8] = target: Mitogen-activated protein kinase 10 (Mus musculus) (UniProt Q61831); experiment: JNK3 AlphaScreen Assay (AID 530; active = well fitted curve in either direction with a large enough effect, not every such curve was filed as active;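 also: kinase came from lysate of stimulated human HepG2 cells; signal reports phosphorylation of biotinylated GST-cJun 1-79 at Ser73 with 10 µM ATP; % is scaled to controls: 0 for no effect and ±100 for the full control effect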); conditions: JNK3 lysate, c-Jun phosphorylation; series mostly up to 57.1 µM
Outline: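 qHTS format: compounds tested as titrations against IL-1beta/TNF-alpha-activated HepG2 lysate JNK3 with biotin-GST-cJun substrate and 10 uM ATP at room temperature. Loss of anti-phospho-cJun AlphaScreen signal indicates inhibition.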

[9] = target: Cytochrome P450 3A4 (Homo sapiens) (UniProt P08684); experiment: qHTS Assay for Inhibitors and Substrates of Cytochrome P450 3A4 (AID 884); conditions: recombinant CYP3A4, Luciferin-PPXE luminescence; series mostly up to 57.1 µM; also: potency is read from the fitted curve at half-maximal effect; nearly all actives have a fitted effect of over 50% in size
Outline: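 20 nM human CYP3A4 with 25 uM Luciferin-PPXE (at KM) in 200 mM KPO4, preincubated 10 min with compound; NADPH regeneration started a 60 min RT reaction. Luciferin detected by luminescence, normalized to 57 uM ketoconazole as full inhibition.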

[10] = target: Cytochrome P450 3A4 (Homo sapiens) (UniProt P08684); experiment: qHTS Assay for Activators of Cytochrome P450 3A4 (AID 885); conditions: recombinant CYP3A4, Luciferin-PPXE luminescence, 60 min; series mostly up to 57.1 µM; also: nearly all actives have a fitted effect of over 65% in size
Outline: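 Quantitative HTS format: compounds preincubated with 20nM human CYP3A4 and Luciferin-PPXE substrate at KM, reaction started by NADPH regeneration, stopped after 60 min, luciferase luminescence read 20 min later.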

[11] = Confirmation and Secondary Assay for Modulators of Hemoglobin Beta Chain Splicing at IVS2 654 locus (AID 910); conditions: HeLa EGFP-654 splicing reporter, GFP fluorescence, 48 h; series mostly up to 38.3 µM;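 also: HeLa cells stably carrying EGFP split by mutant beta-globin IVS2-654 intron; % of control where 0% means no effect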
Outline: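 HeLa cells stably expressing EGFP interrupted by β-globin IVS2-654 intron, seeded overnight in Opti-MEM/2% FCS, then treated 2 days at 37 °C. Restored splicing read as total peak GFP intensity per well by laser scanning cytometry (488 nm excitation, 500–520 nm emission); 500 nM antisense PNA as control.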

[12] = Confirmation and Secondary Assay for Modulators of Hemoglobin Beta Chain Splicing at IVS2 705 locus (AID 930); conditions: HeLa EGFP-705 splicing reporter, GFP fluorescence, 48 h; series mostly up to 38.3 µM;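 also: HeLa cells stably expressing the EGFP-705 splicing reporter; GFP fluorescence per well restored by corrected splicing of the IVS2-705 intron in EGFP; % of control where 0% means no effect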
Outline: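 Per-well GFP, captured at 1 x 8 µm resolution with 488 nm excitation, served as the read-out for HeLa EGFP-705 cells incubated 2 days with test compound versus DMSO.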

[13] = qHTS Assay for Lipid Storage Modulators (AID 1519; calls by dose curve); conditions: Drosophila S3 cells, BODIPY lipid droplet/cell ratio, laser cytometry, cells loaded with oleic acid; for activity change, negative = inhibition: at 57.5 µM (top of the series)
Outline: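 Cells seeded at 5,000 per well were treated with compounds over a concentration series and loaded with oleic acid (400 uM, as added). Lipid droplet fluorescence (488 nm excitation, 500-530 nm channel) was read by laser-scanning cytometry and normalized to 20 uM Triacsin C.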

[14] = target: Ubiquitin carboxyl-terminal hydrolase 1 (Homo sapiens) (UniProt O94782); experiment: Inhibitors of USP1/UAF1: Pilot qHTS (AID 504865); conditions: purified USP1/UAF1, Ub-rhodamine cleavage fluorescence; series mostly up to 54.9 µM;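 also: rhodamine fluorescence freed from ubiquitin-rhodamine substrate followed over time; top concentration of the series differs between compounds; % is scaled to controls: 0 for no effect and ±100 for the full control effect; nearly all actives have a fitted effect of over 35% in size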
Outline: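 Enzyme-free wells gave the negative control, while test wells held 1nM USP1/UAF1 preincubated with compound for 15 min at room temperature. Ub-Rho at 150nM final started the reaction, and fluorescence at 480/540 nm was recorded kinetically.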

[15] = Primary qHTS for small molecule stabilizers of the endoplasmic reticulum resident proteome: Secreted ER Calcium Modulated Protein (SERCaMP) assay (AID 1508630); conditions: SH-SY5Y GLuc-SERCaMP (Gaussia luciferase released on ER calcium loss) secretion, thapsigargin, luminescence; series mostly up to 38.4 µM; also: % is scaled to controls: 0 for no effect and ±100 for the full control effect
Outline: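 GLuc-SERCaMP-expressing SH-SY5Y cells, pretreated 16 h with compound, are challenged with thapsigargin to empty ER calcium stores; after 4 h, coelenterazine is added directly to the medium and luminescence is imaged.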

[16] = target: 3',5'-cyclic-AMP phosphodiesterase 4B (Homo sapiens) (UniProt Q07343); experiment: qHTS Assay for Inhibitors of PDE-IV (AID 607; active = well fitted activation curve with a large enough effect in the main read-out, with a control signal flat, not every such curve was filed as active; also: % of control where 0% means no effect); conditions: HEK293 ACTOne CNG channel cells, membrane potential fluorescence; series mostly up to 22.9 µM
Outline: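 Live HEK293 cells with a modified cyclic nucleotide-gated (CNG) channel report intracellular cAMP via membrane-potential dye fluorescence (ex 535/em 590 nm). Endogenous PDE-IV was targeted. Compounds were tested at up to 22.9 uM final; RO 20-1724 100 uM served as control.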

[17] = measured here: cell count channel max response
[18] = measured here: lipid channel max response

Chain of Glucocorticoid receptor (Homo sapiens) (P04150 whole entry, looked up, the tested form may be a part): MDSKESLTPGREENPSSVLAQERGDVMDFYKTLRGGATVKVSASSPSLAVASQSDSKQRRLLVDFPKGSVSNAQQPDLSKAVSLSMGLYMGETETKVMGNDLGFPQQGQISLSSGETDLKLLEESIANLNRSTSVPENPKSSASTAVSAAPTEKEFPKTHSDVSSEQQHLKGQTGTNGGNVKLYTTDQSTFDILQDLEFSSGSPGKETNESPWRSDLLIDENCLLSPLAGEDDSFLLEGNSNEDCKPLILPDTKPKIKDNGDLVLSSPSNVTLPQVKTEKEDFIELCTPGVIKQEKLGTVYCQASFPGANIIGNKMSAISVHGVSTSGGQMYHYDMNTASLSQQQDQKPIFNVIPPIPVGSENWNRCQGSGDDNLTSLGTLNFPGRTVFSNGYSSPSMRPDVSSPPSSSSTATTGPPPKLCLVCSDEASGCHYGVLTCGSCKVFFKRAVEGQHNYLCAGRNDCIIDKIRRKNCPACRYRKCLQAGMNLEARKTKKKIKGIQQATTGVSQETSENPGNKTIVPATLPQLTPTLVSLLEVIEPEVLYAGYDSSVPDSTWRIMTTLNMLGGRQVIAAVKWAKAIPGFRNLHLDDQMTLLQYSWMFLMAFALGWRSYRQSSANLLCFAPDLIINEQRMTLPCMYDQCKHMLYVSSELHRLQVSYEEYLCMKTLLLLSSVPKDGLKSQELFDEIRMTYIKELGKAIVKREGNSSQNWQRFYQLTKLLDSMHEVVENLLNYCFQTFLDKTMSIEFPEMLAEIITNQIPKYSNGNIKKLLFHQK
Chain of Ubiquitin carboxyl-terminal hydrolase 1 (Homo sapiens) (O94782 whole entry, looked up): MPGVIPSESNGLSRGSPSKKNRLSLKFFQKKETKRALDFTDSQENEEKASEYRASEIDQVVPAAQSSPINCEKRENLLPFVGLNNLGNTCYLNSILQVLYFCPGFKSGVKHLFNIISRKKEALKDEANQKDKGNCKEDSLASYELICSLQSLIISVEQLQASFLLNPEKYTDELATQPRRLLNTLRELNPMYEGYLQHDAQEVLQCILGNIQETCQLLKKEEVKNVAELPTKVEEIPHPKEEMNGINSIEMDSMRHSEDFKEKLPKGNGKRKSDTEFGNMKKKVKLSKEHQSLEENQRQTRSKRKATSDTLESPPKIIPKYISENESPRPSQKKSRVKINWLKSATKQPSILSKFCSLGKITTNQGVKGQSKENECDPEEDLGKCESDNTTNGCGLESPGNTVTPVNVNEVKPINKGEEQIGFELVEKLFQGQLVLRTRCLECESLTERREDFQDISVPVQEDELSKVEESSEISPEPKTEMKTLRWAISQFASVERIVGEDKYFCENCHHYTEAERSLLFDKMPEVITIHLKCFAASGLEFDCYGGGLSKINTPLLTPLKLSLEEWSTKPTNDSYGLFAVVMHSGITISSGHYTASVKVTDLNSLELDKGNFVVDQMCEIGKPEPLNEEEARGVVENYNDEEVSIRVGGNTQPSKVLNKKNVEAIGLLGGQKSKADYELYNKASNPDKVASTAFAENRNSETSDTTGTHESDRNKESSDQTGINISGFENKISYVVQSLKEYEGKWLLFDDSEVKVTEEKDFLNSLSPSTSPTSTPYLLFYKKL
Chain of Cytochrome P450 3A4 (Homo sapiens) (P08684 whole entry, looked up): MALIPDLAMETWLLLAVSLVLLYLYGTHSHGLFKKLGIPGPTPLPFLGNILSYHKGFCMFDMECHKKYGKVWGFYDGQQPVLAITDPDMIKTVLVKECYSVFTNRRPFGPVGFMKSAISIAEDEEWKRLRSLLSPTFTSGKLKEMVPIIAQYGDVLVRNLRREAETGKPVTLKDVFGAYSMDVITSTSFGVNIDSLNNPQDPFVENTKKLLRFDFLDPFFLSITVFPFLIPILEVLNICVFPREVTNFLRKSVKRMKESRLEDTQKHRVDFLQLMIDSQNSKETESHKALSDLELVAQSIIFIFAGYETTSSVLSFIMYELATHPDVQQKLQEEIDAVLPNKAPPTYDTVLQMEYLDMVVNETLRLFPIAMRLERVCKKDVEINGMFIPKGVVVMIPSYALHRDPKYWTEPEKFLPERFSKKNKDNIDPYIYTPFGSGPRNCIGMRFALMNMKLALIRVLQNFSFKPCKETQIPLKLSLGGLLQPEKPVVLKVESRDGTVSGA
Chain of Cytochrome P450 1A2 (Homo sapiens) (P05177 whole entry, looked up): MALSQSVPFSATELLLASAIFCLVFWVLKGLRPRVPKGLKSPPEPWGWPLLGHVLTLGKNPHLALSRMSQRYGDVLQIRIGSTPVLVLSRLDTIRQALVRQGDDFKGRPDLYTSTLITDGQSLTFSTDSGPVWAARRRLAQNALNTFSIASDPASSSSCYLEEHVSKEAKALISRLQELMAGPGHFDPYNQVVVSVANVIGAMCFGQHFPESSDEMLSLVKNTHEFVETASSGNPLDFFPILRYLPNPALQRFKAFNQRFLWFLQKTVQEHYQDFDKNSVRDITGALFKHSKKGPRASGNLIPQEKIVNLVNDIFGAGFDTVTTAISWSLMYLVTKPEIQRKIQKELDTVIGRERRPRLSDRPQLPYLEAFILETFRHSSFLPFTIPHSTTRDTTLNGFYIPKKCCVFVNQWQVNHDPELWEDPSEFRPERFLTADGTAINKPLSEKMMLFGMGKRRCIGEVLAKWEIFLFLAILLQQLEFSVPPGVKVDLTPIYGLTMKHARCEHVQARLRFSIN
Chain of Lysosomal acid glucosylceramidase (Homo sapiens) (P04062 whole entry, looked up): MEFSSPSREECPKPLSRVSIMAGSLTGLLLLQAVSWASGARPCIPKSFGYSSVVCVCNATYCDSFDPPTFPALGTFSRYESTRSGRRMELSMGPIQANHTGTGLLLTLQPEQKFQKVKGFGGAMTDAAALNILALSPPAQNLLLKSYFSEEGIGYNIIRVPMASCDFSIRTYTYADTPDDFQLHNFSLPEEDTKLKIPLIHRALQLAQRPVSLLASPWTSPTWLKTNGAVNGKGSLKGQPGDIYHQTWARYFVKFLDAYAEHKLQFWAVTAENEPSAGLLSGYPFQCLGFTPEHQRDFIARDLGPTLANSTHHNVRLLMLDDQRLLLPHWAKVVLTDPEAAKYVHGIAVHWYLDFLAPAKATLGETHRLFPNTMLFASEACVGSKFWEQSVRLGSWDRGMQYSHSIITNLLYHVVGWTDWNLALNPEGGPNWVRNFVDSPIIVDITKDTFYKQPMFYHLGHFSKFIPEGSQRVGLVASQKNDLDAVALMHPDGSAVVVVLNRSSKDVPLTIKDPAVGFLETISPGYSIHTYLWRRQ
Chain of 3',5'-cyclic-AMP phosphodiesterase 4B (Homo sapiens) (Q07343 whole entry, looked up): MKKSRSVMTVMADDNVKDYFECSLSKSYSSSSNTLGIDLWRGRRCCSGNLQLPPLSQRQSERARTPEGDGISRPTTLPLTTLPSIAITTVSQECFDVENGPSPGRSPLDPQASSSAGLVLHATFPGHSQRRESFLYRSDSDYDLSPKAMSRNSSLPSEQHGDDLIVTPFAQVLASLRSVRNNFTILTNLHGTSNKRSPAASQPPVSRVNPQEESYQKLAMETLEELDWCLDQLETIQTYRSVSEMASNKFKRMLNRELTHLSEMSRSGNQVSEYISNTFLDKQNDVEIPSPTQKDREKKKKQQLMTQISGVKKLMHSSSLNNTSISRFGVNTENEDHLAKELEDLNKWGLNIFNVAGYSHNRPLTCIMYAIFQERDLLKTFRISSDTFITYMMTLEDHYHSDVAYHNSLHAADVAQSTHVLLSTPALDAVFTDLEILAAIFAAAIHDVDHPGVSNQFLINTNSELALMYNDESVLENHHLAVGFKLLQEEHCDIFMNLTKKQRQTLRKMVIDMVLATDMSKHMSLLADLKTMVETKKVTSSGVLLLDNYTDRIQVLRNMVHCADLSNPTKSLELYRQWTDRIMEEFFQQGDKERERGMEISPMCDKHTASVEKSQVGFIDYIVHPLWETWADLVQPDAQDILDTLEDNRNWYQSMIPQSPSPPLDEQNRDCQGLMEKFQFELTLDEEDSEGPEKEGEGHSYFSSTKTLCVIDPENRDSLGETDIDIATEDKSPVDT

Row | Structure (SMILES) | Potency [1] | activity change, negative = inhibition [2] | Potency [3] | activity change, negative = inhibition [4] | activity, negative = inhibition [5] | Potency [6] | Potency [7] | outcome [8] | Potency [9] | Potency [10] | outcome [11] | outcome [12] | activity change, negative = inhibition [13] | max response [13, 17] [%] | max response [13, 18] [%] | Potency [14] | Potency [15] | Potency [16]
1 | COc1ccccc1-c1cc(NCc2cccnc2)ncn1 | > 11.4 µM (inactive) | -6.59% (inactive) | 0.316 µM (active) | -4.97% (inactive) | 0.807% (inactive) | > 46 µM (inactive) | > 46 µM (inactive) | inactive | 5.01 µM (active) | inactive | inactive | inactive | 4.96% (inactive) | 9.53 | 19.3 | inactive | inactive | –
2 | N#Cc1cccc(-c2cc(NCc3cccs3)ncn2)c1 | > 11.4 µM (inactive) | -6.14% (inactive) | 0.794 µM (active) | 12.6% (inactive) | -3.35% (inactive) | > 46 µM (inactive) | > 46 µM (inactive) | inactive | – | inactive | inactive | inactive | 3.14% (inactive) | -10.3 | -10.9 | inactive | inactive | inactive
3 | CN(C)Cc1ccccc1-c1cc(Nc2ccccc2)ncn1 | > 11.4 µM (inactive) | 1.09% (inactive) | 15.8 µM (active) | -10.2% (inactive) | 9.68% (inactive) | > 46 µM (inactive) | > 46 µM (inactive) | inactive | – | – | inactive | inactive | 4.87% (inactive) | 5.64 | 12.4 | inactive | inactive | inactive
4 | COCCNc1ccnc(-c2cccc(NS(C)(=O)=O)c2)n1 | > 11.4 µM (inactive) | -8.74% (inactive) | 2 µM (active) | 12.6% (inactive) | -1.1% (inactive) | > 46 µM (inactive) | > 46 µM (inactive) | inactive | – | inactive | inactive | inactive | 9.23% (inactive) | 14.8 | 25.9 | inactive | inactive | inactive
5 | COc1ccc(-n2c(=O)cnc3cnc(Oc4ccccc4)nc32)cc1 | > 11.4 µM (inactive) | -8.13% (inactive) | 15.8 µM (active) | 2.58% (inactive) | -13.1% (inactive) | > 9.22 µM (inactive) | > 46 µM (inactive) | inactive | – | inactive | – | – | 1.98% (inactive) | 3.82 | 6.57 | – | inactive | inactive
6 | Cc1cnc(CNc2ccnc(-c3ccccc3Cl)n2)cn1 | > 11.4 µM (inactive) | -1.45% (inactive) | 12.6 µM (active) | -3.33% (inactive) | 7.09% (inactive) | > 46 µM (inactive) | > 46 µM (inactive) | inactive | – | inactive | inactive | inactive | 7.03% (inactive) | 7.84 | 16.2 | inactive | inactive | inactive
7 | CN(C)Cc1ccccc1-c1nc(N2CCOCC2)c2ccccc2n1 | > 11.4 µM (inactive) | 25.9% (inactive) | 20 µM (active) | -1.63% (inactive) | 27.7% (inactive) | > 46 µM (inactive) | > 46 µM (inactive) | inactive | – | inactive | inactive | inactive | 5.13% (inactive) | 11.7 | 18.4 | inactive | inactive | –
8 | Cc1cnc(CNc2ncncc2-c2ccccc2C(F)(F)F)cn1 | > 11.4 µM (inactive) | -6.17% (inactive) | inactive | 2.1% (inactive) | -1.72% (inactive) | > 46 µM (inactive) | > 46 µM (inactive) | inactive | – | inactive | inactive | inactive | 7.68% (inactive) | 18.6 | 28.1 | inactive | inactive | inactive
9 | Cc1noc(C)c1-c1cc(NC2CC2)ncn1 | > 11.4 µM (inactive) | -3.03% (inactive) | 0.316 µM (active) | 3.57% (inactive) | 5.59% (inactive) | > 46 µM (inactive) | > 46 µM (inactive) | inactive | – | inactive | inactive | inactive | 11% (inactive) | 17 | 27.1 | inactive | inactive | inactive
10 | c1cncc(CNc2cc(-c3ccc4c(c3)OCO4)ncn2)c1 | > 11.4 µM (inactive) | -7.3% (inactive) | 0.251 µM (active) | 11.5% (inactive) | 3.19% (inactive) | > 46 µM (inactive) | > 46 µM (inactive) | inactive | – | – | inactive | inactive | 11.7% (inactive) | 14 | 18.9 | inactive | inactive | inactive
11 | CNc1ccnc(-c2ccccc2CN(C)C)n1 | > 11.4 µM (inactive) | -3.79% (inactive) | 12.6 µM (active) | -12.6% (inactive) | -6.7% (inactive) | > 46 µM (inactive) | > 46 µM (inactive) | inactive | – | – | inactive | inactive | 2.03% (inactive) | -5.53 | 2.14 | inactive | inactive | inactive
